Bioassay records deposited in PubChem BioAssay by National Center for Advancing Translational Sciences (NCATS).
Sampled rows, rich in hits. Any-hit rate of the full collection: about 2.9%.
a7 integrin act = activators of alpha7 integrin expression for muscular dystrophy; Potency, µM (doses to about 38.3 µM), inactives show at the highest dose activation, hits mostly activators; alpha7betagal myoblasts, beta-gal FDG fluorescence, 48 h; 350,000 compounds, 0.064% hits; AID 624291;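 also: potency is read from the fitted curve at half-maximal effect; 100% = response of the positive control SU9516; nearly all actives have a fitted effect of over 60% in size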
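Alpha7betagal+/- myoblasts (passage 13) were plated 16-24 hr, then exposed to compounds (1:260 dilution of DMSO stock) for 48 hours at 37C. After MPER lysis, β-galactosidase reporter activity was read as FDG fluorescence (ex 480/em 540) after 30 minutes.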
IDH1 R132H inh = human IDH1 R132H inhibition; IDH1-R132H enzyme, NADPH consumption, diaphorase/resazurin fluorescence; Potency, µM (series often up to 76.6 µM), for inactives: at the top dose activity change, negative = inhibition, usual class: inhibitors; 390,000 compounds, 0.093% hits; also: potency is read from the fitted curve at half-maximal effect; % is scaled to controls: 0 for no effect and ±100 for the full control effect; nearly all actives have a fitted effect of over 65% in size
Target sequence (O75874 whole entry R132H, stated change not applied): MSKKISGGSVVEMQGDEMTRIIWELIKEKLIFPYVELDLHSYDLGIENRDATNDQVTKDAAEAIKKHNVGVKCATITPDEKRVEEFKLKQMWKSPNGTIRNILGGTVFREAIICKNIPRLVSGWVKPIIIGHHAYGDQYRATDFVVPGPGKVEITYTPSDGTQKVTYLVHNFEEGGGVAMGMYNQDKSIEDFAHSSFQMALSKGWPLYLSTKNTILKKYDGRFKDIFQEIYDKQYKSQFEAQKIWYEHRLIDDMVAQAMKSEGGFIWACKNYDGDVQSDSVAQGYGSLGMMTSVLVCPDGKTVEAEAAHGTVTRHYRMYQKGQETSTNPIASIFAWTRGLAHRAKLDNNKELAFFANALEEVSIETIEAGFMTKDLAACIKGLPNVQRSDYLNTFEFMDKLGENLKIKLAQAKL
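IDH1-R132H (0.5 ug/mL dispensed) in pH 7.5 Tris buffer was preincubated 30 min with compound, then given a substrate mix of 0.016 mM NADPH and 2 mM alpha-KG for 80 min at room temperature; remaining NADPH was read by diaphorase/resazurin fluorescence.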
B2AR arrestin = agonists driving beta-arrestin recruitment to human beta2-adrenergic receptor | P07550 | beta-arrestin recruitment to beta2AR, cell-based reporter | Potency, µM (titrated, usually from 46.1 µM), without a hit: top-dose activation, actives largely listed as activators | 330,000 compounds, 0.02% hits;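 also: potency is read from the fitted curve at half-maximal effect; 0% = DMSO controls and full agonism = EC100 isoproterenol or metaproterenol; nearly all actives have a fitted effect of over 65% in size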
DRD3 antagonist = D3 dopamine receptor (human) antagonism | P35462 | 360,000 compounds, 2.5% hits | max response, negative = inhibition, % | D3R cells, DiscoveRx beta-arrestin luminescence, antagonist mode; stronger effect = lower value; in the data active = max response below about -50%; inconclusive = no clear call, values can overlap the other calls; also: % is scaled to controls: 0 for no effect and ±100 for the full control effect
Target sequence (P35462 whole entry, looked up): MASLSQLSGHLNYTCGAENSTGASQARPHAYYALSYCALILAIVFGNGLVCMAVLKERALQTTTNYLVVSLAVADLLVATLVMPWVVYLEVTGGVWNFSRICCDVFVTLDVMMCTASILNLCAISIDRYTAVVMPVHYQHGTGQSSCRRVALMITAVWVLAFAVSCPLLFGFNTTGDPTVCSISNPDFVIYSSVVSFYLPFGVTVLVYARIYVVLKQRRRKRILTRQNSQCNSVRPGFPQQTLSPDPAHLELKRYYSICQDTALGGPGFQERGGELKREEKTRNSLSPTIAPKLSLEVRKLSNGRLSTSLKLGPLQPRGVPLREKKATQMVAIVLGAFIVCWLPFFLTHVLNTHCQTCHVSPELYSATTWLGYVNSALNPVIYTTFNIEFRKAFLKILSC
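Cells expressing the human receptor were seeded at 1500 cells/well, incubated overnight at 37 degrees C in 5% CO2, then exposed to library compounds with dopamine controls for 90 minutes at 37 degrees C before luminescent detection.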
DRD3 agonist = activates the human D3 dopamine receptor; P35462; D3R DiscoveRx beta-arrestin cells, luminescence, 90 min; max activation, %; 410,000 compounds, 0.58% hits; in the data active = max activation above about 30%; also: 0% is about no effect
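Agonist mode: compounds and dopamine controls were applied to plated cells for 90 min at 37 degrees C after an overnight attachment at 1500 cells/well. Luminescent read-out followed 30 - 60 minutes at room temperature with DiscoveRx detection reagent.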
Resorufin autofl = autofluorescence interference, mutant IDH1 hit counter-screen; shares compounds with IDH1 R132H inh; Resorufin detection reagent fluorescence interference, cell-free; inhibition of signal, % at 51.2 µM; 750 tested, under 10 active; AID 623980;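 also: 0% = wells with normal resorufin and full inhibition = wells lacking resorufin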
IDH1 WT = selectivity of mutant IDH1 inhibitors: human wild-type IDH1; shares compounds with IDH1 R132H inh; WT IDH1 enzyme, NADPH diaphorase/resazurin fluorescence; Potency, µM (top dose mostly 115 µM), for the others: top-dose activity change, negative = inhibition, hits mostly inhibitors; 750 compounds, 9% hits; AID 623995;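 also: potency is read from the fitted curve at half-maximal effect; 0% = full WT IDH1 enzyme control and full inhibition = no enzyme wells; nearly all actives have a fitted effect of over 55% in size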
IDH1 R132H conf = inhibits human mutant IDH1 enzyme in cherrypick confirmation; shares compounds with IDH1 R132H inh; 750 compounds, 83% hits; AID 624002; IDH1 R132H enzyme, NADPH diaphorase/resazurin fluorescence; Potency, µM (titrated, usually from 76.6 µM), for inactives: at the top dose activity change, negative = inhibition, most hits filed as inhibitors; also: potency is read from the fitted curve at half-maximal effect; nearly all actives have a fitted effect of over 50% in size
Starred values were filed as active, the others as inactive; ? = inconclusive; · = not tested or not shown. Unless noted, calls follow the shape of the dose curve; as a rule, active = well fitted curve in the direction sought with a large enough effect; inconclusive = small, poorly fitted or top-dose-only effect, or another doubt; inactive = no such curve, though single readings can be large; an effect the other way counts as inactive or inconclusive.

SMILES | a7 integrin act | IDH1 R132H inh | B2AR arrestin | DRD3 antagonist | DRD3 agonist | Resorufin autofl | IDH1 WT | IDH1 R132H conf
CC1(C)C=Cc2c(c3c(c4c(=O)c(-c5ccc(O)cc5)coc24)OC(C)(C)CC3)O1 | -9.3% | 39.8µM* | -0.6% | 72.3 | 0.3 | 9.3 | -14.0% | 25.1µM*
CC1(c2ccccc2)O[C@@H]2C[C@H]3[C@@H]4CCC5=CC(=O)C=C[C@]5(C)[C@@]4(F)[C@@H](O)C[C@]3(C)[C@]2(C(=O)CO)O1 (some centres not stated) | -3.2% | 29.3µM* | -0.1% | -19.2 | -7.2 | -6.4 | -13.9% | 5.01µM*
Cc1cccc(N2CCN(C(=O)c3noc4c3CCCCC4)CC2)c1C | · | -7.1% | · | · | -15.2 | · | · | ·
Cc1cc(=O)[nH]c(SCC(=O)Nc2ncc(S(=O)(=O)c3ccc([N+](=O)[O-])cc3)s2)n1 | -7.2% | ? | -0.2% | -0.6 | -4.3 | 3.6 | ? | -17.1%
CN1CCc2c(sc3c2C(=O)NC(c2ccc(OC(=O)c4ccccc4)cc2)N3)C1 (configuration not stated) | · | 11.4% | · | · | -24.8 | · | · | ·
CC(=O)c1cccc(OCC(O)CNCCc2ccc(Cl)cc2)c1 (configuration not stated) | -10.8% | 0.2% | 0.3% | 1.0 | -5.5 | · | · | ·
CCCCN1C(=O)c2[nH]nc(-c3ccccc3O)c2C1c1cc(Br)c(O)c(OC)c1 (configuration not stated) | · | 28.2µM* | · | · | 8.7 | 0.5 | 39.8µM* | 8.91µM*
Cc1cc(/C=N/n2c(COc3ccccc3)nc3ccccc3c2=O)c(O)c([N+](=O)[O-])c1 | -3.0% | ? | 2.7% | ? | -12.3 | 5.8 | 3.5% | 31.6µM*
CC(=O)n1c2ccccc2c2nc3ccccc3nc21 | 18.1% | -0.3% | -0.3% | 0.1 | 11.1 | · | · | ·
Cc1ccc2c(c1)C(c1ccccc1)N(C(=O)COc1ccc(Cl)cc1Cl)CC(=O)N2 (configuration not stated) | · | -7.6% | · | · | 7.1 | · | · | ·
CC(=O)N1CCc2c(sc3c2c(=O)n(-c2ccccc2Cl)c(=O)n3Cc2cccc(C)c2)C1 | · | 31.6µM* | · | · | 8.3 | 1.0 | 20µM* | 15.8µM*
COc1ccc(NC(=O)CN(C)S(=O)(=O)c2ccc3c(c2)CCCN3C(C)=O)cc1Cl | · | 8.0% | · | · | 9.0 | · | · | ·
C[C@H]1C[C@@H]2[C@H]([C@@H](O)C[C@@]3(C)[C@H]2CC[C@]3(O)C(=O)COC(=O)CCC(=O)O)[C@@]2(C)C=CC(=O)C=C12 | · | · | · | · | 1.5 | · | · | ·
CCN(CCO)c1ncnc2c1sc1nc(C(C)C)c3c(c12)CC(C)(C)OC3 | -11.1% | ? | 0.1% | -1.5 | 1.6 | -13.0 | 7.08µM* | 6.31µM*
CN(Cc1ccc(Cl)c(Cl)c1)C(=O)c1ccccc1SCC(=O)N1CCCC1 | -1.7% | 4.7% | -0.6% | 6.7 | -2.7 | · | · | ·
COc1cccc(C2c3c(-c4ccccc4O)n[nH]c3C(=O)N2CCc2ccc(OC)c(OC)c2)c1 (configuration not stated) | · | ? | · | · | 4.5 | -0.7 | 9.9% | 25.1µM*
CCN(C[C@H]1N[C@@](Cc2ccccc2)(C(=O)OC)[C@H]2C(=O)N(C)C(=O)[C@@H]12)C(=O)Nc1ccc(Cl)cc1 | 11.2% | 2.1% | -0.5% | -26.3 | -0.3 | · | · | ·
COc1ccc2nc(N3CCC(C)CC3)c(C#N)cc2c1 | 19.0% | 4.0% | 0.0% | 5.4 | 1.2 | · | · | ·
O=S1(=O)[C@H]2C[C@@H]3C=C[C@@]2(CN1Cc1cccc(Cl)c1)O3 | 7.2% | -15.0% | 0.3% | 0.0 | 7.0 | · | · | ·
CCN(CC)C(=O)C1CCN(Cc2ccc(OCc3ccccc3)cc2)CC1 | -55.3% | 4.1% | 0.3% | 5.4 | -5.7 | · | · | ·
CCOc1ccc(NC(=O)Cn2cnc3sc(C)c(S(=O)(=O)N4CCN(c5ccccc5OC)CC4)c3c2=O)cc1 | · | -2.6% | · | · | 7.7 | · | · | ·
O=C(NC1CCCCC1)N(Cc1ccc(F)cc1)Cc1nc2ccccc2c(=O)[nH]1 | 9.9% | ? | -0.9% | 4.2 | -5.6 | 0.0 | 10.2% | 28.2µM*
Cc1cccc2c1NC(=O)C2=O | 3.9% | 5.8% | · | -13.4 | -20.7 | · | · | ·
COc1ccccc1-c1cc2nc(-c3ccccc3)cc(N3CCN(C(=O)c4ccoc4)CC3)n2n1 | -34.3% | -13.1% | · | 48.2 | 20.0 | · | · | ·
O=C1NC[C@@H](Cc2cccc3ccccc23)N(CCCCC2CCCCC2)C1=O | -32.2% | ? | -0.6% | 33.3 | 1.8 | 1.5 | -19.3% | 39.8µM*
SMILES | a7 integrin act | IDH1 R132H inh | B2AR arrestin | DRD3 antagonist | DRD3 agonist | Resorufin autofl | IDH1 WT | IDH1 R132H conf
CO[C@@H]1[C@@H](OC)[C@H](C)[C@@](O)(CC(=O)O)O[C@H]1[C@H](C)[C@H]1O[C@@]2(CC[C@@](C)([C@H]3CC[C@@](C)([C@@H]4O[C@@H]([C@H]5O[C@](C)(O)[C@H](C)C[C@@H]5C)C[C@@H]4OC4C[C@H](OC)[C@@H](OC)[C@H](C)O4)O3)O2)C[C@H](O)[C@H]1C (some centres not stated) | · | · | · | · | 9.5 | · | · | ·
C[C@H]1CN([C@@H](C)CO)C(=O)c2cccc(NC(=O)Nc3ccc(C(F)(F)F)cc3)c2O[C@@H]1CN(C)S(=O)(=O)c1ccccc1 | -41.5% | ? | -1.0% | -13.4 | -16.2 | 1.6 | -13.8% | ?
COc1ccc(OCc2nc(C#N)c(NCc3ccccc3Cl)o2)cc1 | · | 24.1% | · | · | -13.3 | · | · | ·
COC(=O)c1c(-c2cccs2)csc1NC(=O)COc1ccc(C(C)(C)C)cc1 | · | 21.6% | · | · | 3.3 | · | · | ·
O=C(c1ccncc1)N1N=C(c2ccc(Cl)cc2)CC1c1ccccc1O (configuration not stated) | 1.8% | 52.1µM* | 0.3% | -0.9 | -7.4 | 2.2 | -2.1% | 35.5µM*
Cc1ccc(CNC(=O)C(C)n2c(=O)cc(-c3ccccc3)c3c(C)nn(C)c32)cc1 (configuration not stated) | · | -11.1% | · | · | -4.4 | · | · | ·
Cn1c2ccccc2c(=O)c2c(=O)n(C3CCCCC3)c(-c3ccco3)nc21 | 25.1% | 26.1µM* | -0.6% | -18.8 | -14.1 | -11.0 | 23.9% | 22.4µM*
COc1cc(NC(=O)CN2CCN(c3ccccc3F)CC2)c(C)cc1[N+](=O)[O-] | 17.6% | -12.7% | 0.0% | 1.3 | -0.1 | · | · | ·
Cc1ccc(-c2cc(C(F)F)n3ncc(C(=O)N4CCCCC4c4cccnc4)c3n2)cc1 (configuration not stated) | -7.7% | ? | -0.9% | 24.8 | 3.0 | -5.3 | 5.8% | 35.5µM*
Brc1csc(C=Nc2ccc3c(c2)OCCOCCOCCOCCO3)c1 | 2.8% | 0.8% | -0.4% | 0.0 | 5.3 | · | · | ·
CSC1=NC(=O)/C(=C\c2cccc3ccccc23)S1 | 3.4% | 58.5µM* | -0.4% | -9.7 | -4.5 | -5.4 | 70.8µM* | 22.4µM*
